Several values for one entry are separate records, joined by “and”; a condition that tells them apart may be missing. Equal values may be shown once. This is part of a sample that, as a whole, favours compounds with a hit. Of some 83,000 tested, about 20% had one in any assay.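 48-hour exposure, single concentration, 96-well plates; percent growth endpoint where 0 means no net growth. Active: below 10.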 Activity calls are given as the source filed them.

The test system of the experiment is MDA-MB-468 breast. In words: NCI-60 one-dose screen, 48 h (100 = growth as untreated, 0 = no growth, -100 = all killed). Particulars: 10 µM unless noted.
With `CCN1CCN(CCNc2nccc(-c3c(-c4ccc(F)c(O)c4)nc4occn34)n2)S1(=O)=O`, the growth was 23.5% (inactive). As to `NC(=NC1C2CC3CC(C2)CC1C3)Nc1ccc(I)cc1` (stereo not given), the growth is -3.88% (active). `OCCN1CCOCC1`: the growth was 117% (inactive).

Turning to `CCOC(=O)C(CCC(C)C)C(=O)OCC`, the growth was 105% (inactive). On to `COc1cc(C)ccc1Oc1nc(Nc2ccc(N3CCOCC3)cc2)ncc1NC(=O)Nc1cc(C(F)(F)F)cc(C(F)(F)F)c1`, for which the growth is 72.8% (inactive). On to `O=C(Nc1ncc([N+](=O)[O-])s1)c1cccc([N+](=O)[O-])c1`, for which the growth is 28.1% (inactive). With `Cc1cc2c(cc1C)NC1=C(N2)OC(c2c3ccccc3cc3ccccc23)C1=O` (stereo not given), the growth was -18.6% (active). Regarding `O=S(=O)(Oc1ccc(-c2ccc3sccc3c2)cc1)c1ccc(F)cc1`, the growth was 86.9% (inactive). `Cc1ccc(NC2=CC(=O)C(=O)c3ccccc32)c(C)c1`: the growth is 14.1% (inactive).

For `COc1ccccc1-n1cnc(N)c1C(=O)c1cc(OC)c(OC)c(OC)c1`, the growth is 39.3% (inactive). Consider `CC(C)Cc1ccc(C(C)C(=O)NCc2ccc(Cn3c(=O)sn(CCCI)c3=O)cc2)cc1` (stereo not given), for which the growth is 64.3% (inactive) and -91.8% (active). Consider `Cl.[Pt].[c-]1ccccc1-c1ccccn1.c1ccc(P(c2ccccc2)C([PH+](c2ccccc2)c2ccccc2)[PH+](c2ccccc2)c2ccccc2)cc1`, for which the growth is -6.8% (active). Next, `COc1ccc(OC)c(CCn2cncc2-c2c[nH]c3cc(Br)ccc23)c1`: -5.69% (active); `CC(=O)O[C@H]1C[C@@]2(C)[C@@H](C[C@@H](O)[C@H]3[C@@]4(C)CC[C@H](N5CCCC5)[C@@H](C)[C@@H]4CC[C@@]32C)/C1=C(\CCC=C(C)C)C(=O)O`: 94.6% (inactive); `CC1(C)CC[C@]23CC[C@]4(C)[C@H](CC[C@@H]5[C@@]6(C)CCCNC(C)(C)[C@@H]6CC[C@]54C)[C@H]2[C@H]1OC3`: -50.5% (active).

Take `COc1ccc(S(=O)(=O)N2CCCCC2)cc1NC(=O)c1[nH]c(C)c2c1CCCCC2=O`: the growth is -2.19% (active). For `CN(C)c1oc(C2OC2c2ccccc2)nc1C#N` (stereo not given), the growth is 90.3% (inactive). In the case of `COc1ccc(C(=O)/C=C/c2cccc(Nc3ccnc4cc(Cl)ccc34)c2)cc1`, the growth was -2.59% (active).

Consider `Cc1ccnc(NC(c2ccccc2)c2ccc3cccnc3c2O)c1` (stereo not given), for which the growth was 24.9% (inactive). For `CS(=O)(=O)C1=CN(CCO)C(=O)N2CCCN=C12` the value was 93.3% (inactive). As to `CCCOC(=O)c1ccc([N+](=O)[O-])o1`, the growth is 113% (inactive).

`C=C(CN1CC=CCC1)[C@@H]1CC[C@]2(COC(C)=O)CC[C@]3(C)[C@H](CC[C@@H]4[C@@]5(C)CC[C@H](O)C(C)(C)[C@@H]5CC[C@]43C)[C@@H]12`: the growth is 95% (inactive). For `CSc1nc(-c2ccco2)c2c(N)[nH]nc2n1` the value was 113% (inactive); for `S=c1sc2c(Cl)nc(-c3cccnc3)nc2n1-c1ccccc1`, -34.2% (active). As for `COc1ccc(NC(=O)c2sc3nc(C)c(C(=O)c4ccc(OC)cc4)cc3c2N)cc1`, the growth is 13.2% (inactive). As for `O=C(O)CSCC(=O)Nc1cc(C(F)(F)F)ccc1Cl`, the growth is 105% (inactive). Take `O=C1Nc2c(ccc(Cl)c2Cl)/C1=C/c1ccc(O)cc1`: the growth is 62% (inactive). On to `CCNC(=O)Oc1ccc(/C(=C(\C)c2ccc(Cl)cc2)c2ccc(OCCN(CC)CC)cc2)cc1`, for which the growth was 67.5% (inactive).

On to `Cc1c(C(N)=O)sc2c1c(=O)n(Cc1ccccc1)c1nnc(S(=O)(=O)CC(=O)Nc3ccc(Cl)cc3)n21`, for which the growth was 33.2% (inactive).

As to `CN(C)CC1(C)Cc2ccsc2C1O` (stereo not given), the growth is 104% (inactive) and 109% (inactive).

`Cn1cc(-c2nnc(N)nc2-c2c[nH]c3ccc(Br)cc23)c2cc(Br)ccc21`: the growth is 105% (inactive).

Take `CCc1cc2c(cc1N1CCC(N3CCOCC3)CC1)C(C)(C)c1[nH]c3cc(C#N)ccc3c1C2=O`: the growth was -38.2% (active).

On to `O=C(O)C(c1ccccc1)N1C(=O)CSC1=S` (stereo not given), for which the growth is 101% (inactive). For the compound `COc1cc2oc(-c3ccc(O)cc3)cc(=O)c2c(O)c1-c1c(OC)cc(O)c2c(=O)cc(-c3ccc(O)cc3)oc12`, the growth is 36.1% (inactive).

Regarding `NNC(=O)CCCCl`, the growth was 96% (inactive). Turning to `O=C(CCC(=O)c1nc2ncccc2[nH]1)NN1C(=O)CSC1c1ccc(Cl)cc1` (stereo not given), the growth was 112% (inactive). Next, `N#Cc1c(NC(=O)c2ccccc2I)sc2c1CCCC2`: 50% (inactive). Next, `O=C1OCC2=C1C(c1ccccc1)c1cc3c(cc1N2CCO)OCO3` (stereo not given): 9.26% (active); `CCOC(=O)CC(C)=N`: 92.8% (inactive); `COc1cc(OC)c2c(=O)c(O)c(-c3ccccc3)oc2c1`: 75.5% (inactive).

(Values after PubChem BioAssay (NCI).)
